# Anthrax LF inh2 – blocks Bacillus anthracis lethal factor protease; P15917; multiplex microsphere protease cleavage assay, LF; inhibition, % at 10 µM; 0.12% of 360,000 active; AID 588501; further: plate controls were buffer without enzyme for full effect and enzyme alone for no effect
# SARS 3CLpro inh – SARS-CoV 3CLpro protease inhibition; 0.14% of 290,000 active; P0C6X7; recombinant SARS-CoV 3CLpro, quenched FRET peptide cleavage; inhibition, % at 6 µM; in the data active means inhibition above about 12%
# BoNT-F LC inh – BoNT F light chain protease inhibition; Multiplex microsphere protease cleavage assay, flow cytometry; inhibition, % at 10 µM; 0.22% of 360,000 active; in the data active means inhibition above about 35%, passing the limit was not always enough; inconclusive means no clear call, values can overlap the other calls; further: plate controls were buffer without enzyme for full effect and enzyme alone for no effect
# BoNT-A LC inh2 – BoNT A light chain protease inhibition | inhibition, % at 10 µM | AID 588499 | 0.17% of 360,000 active | multiplex microsphere protease substrate cleavage, flow cytometry; further: plate controls were buffer without enzyme for full effect and enzyme alone for no effect
# Autofluor counter – flagged as autofluorescent in microsphere protease counterscreen; compound autofluorescence counterscreen, microsphere flow cytometry; hits give high values; fluorescence intensity (concentration not given with the values); 3.1% of 360,000 active; AID 624483; in the data active means fluorescence intensity above about 16000; inconclusive means no clear call, values can overlap the other calls
# Starred values were filed as active, the others as inactive; ? = inconclusive; nt = no result shown. Shown are actives, neighbours in structure and some others; about 3.5% of the full set was active somewhere. Unless noted, no stated cut-off is given here; in the data, active means inhibition above about 30%; inconclusive means no clear call, values can overlap the other calls; inactive means below that.
SMILES,Anthrax LF inh2,SARS 3CLpro inh,BoNT-F LC inh,BoNT-A LC inh2,Autofluor counter
CC(=O)Nc1cnc(-c2ccc3c(c2)OCO3)cn1,-7,nt,-2,0,3888
CC(=O)Nc1sc2c(c1C#N)CCC(C)C2 (centres undefined),-4,3,-2,0,4639
Cc1ccc2nc(SCC(=O)c3ccc4c(c3)OCO4)[nH]c2c1,-9,-8,3,0,5248
CCOC(=O)C1CCN(C(=O)c2ccccc2NC(C)=O)CC1,-5,-1,1,0,2982
COC(=O)c1ccccc1NC(=O)Nc1ccc(C)cn1,-3,-2,-1,0,4043
COc1ccc(NC(=O)CSc2n[nH]c(N)n2)c([N+](=O)[O-])c1,-1,-6,1,0,23423*
CCCCn1c(SCC(=O)N2CC(C)CC(C)C2)nc2cc(S(N)(=O)=O)ccc21 (centres undefined),-2,3,2,0,11266
CC12CCCCC1N(O)C(=O)C(=O)N2O (centres undefined),-2,-1,-7,-1,2140
CC(C)c1ccccc1NC(=O)COC(=O)CCN1C(=O)/C(=C\C=C\c2ccccc2)SC1=S,18,2,6,40*,2544
O=C(COC(=O)Cc1cccc(C(F)(F)F)c1)Nc1cccc2ccccc12,-1,5,0,0,2081
CCCCOC(=O)c1cc(=O)[nH]c(=O)[nH]1,-2,2,4,0,5425
O=c1cc(CSc2nnc(-c3ccco3)o2)c2ccccc2[nH]1,-8,4,0,?,22171*
Cc1ccc(C2C(=O)N(C3CCCC3)CC(=O)N2C2CCCCC2)cc1 (centres undefined),-4,-1,0,2,18594*
Cc1ccc2[nH]c(C)c(/C=C/c3cc[n+](C)cc3)c2c1,1,-8,32,-17,11493
CCCCn1c(SCC(=O)N2CCCCC2)nc2cc(S(N)(=O)=O)ccc21,-1,1,-1,0,19717*
C=CCn1c(C)c(C(C)=O)c(SC)nc1=S,12,-5,7,0,11586
Cc1ccc(C(O)c2nc3ccccc3n2C)cc1 (centres undefined),-18,-2,35*,-2,4123
COc1ccccc1C1C=C(c2ccccc2)Nc2nnnn21 (centres undefined),2,2,0,?,20241*
CCOC(=O)CSc1nc2c(c(=O)[nH]c(=O)n2C)n1C/C=C(/C)Cl,-3,-4,0,?,24116*
Cc1ccsc1C(=O)NC(C)c1ccc2c(c1)OCO2 (centres undefined),-1,0,-3,0,22863*
CCCc1cc(=O)n2[nH]c(C(F)(F)F)nc2n1,-8,0,-6,0,3903
NC(=O)c1ccccc1NS(=O)(=O)Cc1ccccc1,nt,-2,nt,nt,nt
CCOC(=O)C1=CCN(S(=O)(=O)c2ccc(F)cc2)C1c1ccc(Br)cc1 (centres undefined),-5,nt,2,0,5365
COc1ccccc1N(CC(=O)NCc1ccc(F)cc1)C(=O)CCC(=O)Nc1ccccn1,2,2,0,0,4667
COCCn1c(N)c(C(=O)NCc2cccs2)c2nc3ccccc3nc21,13,-1,0,9,20185*
SMILES,Anthrax LF inh2,SARS 3CLpro inh,BoNT-F LC inh,BoNT-A LC inh2,Autofluor counter
CCCCn1c(CN(Cc2ccccc2)Cc2ccccc2)nc2c1c(=O)n(C)c(=O)n2C,-7,-2,1,0,3264
O=C(Nc1ccc(OC(F)F)cc1)Nc1cccc(C(F)(F)F)c1,-2,2,-4,?,20493*
COc1cc(S(=O)(=O)N2CCCCC2)ccc1NC(=O)/C=C/c1ccccc1,-4,2,-13,0,11527
O=C(c1ccccn1)N1CCN(C(=O)c2ccccn2)CC1,0,4,-2,0,16386*
Cc1cc2n(n1)SC(Nc1cccc3ccccc13)N2 (centres undefined),-1,-3,9,7,17932*
CCOC(=O)C1CCCN(C(=O)Cc2c(F)cccc2Cl)C1 (centres undefined),1,-1,0,-1,12928
COc1ccccc1/C=C/C(=O)OC(C)CN1CCOCC1 (centres undefined),-3,5,-4,-3,21922*
COc1ccc(Cn2c(N)c(S(=O)(=O)c3cccs3)c3nc4ccccc4nc32)cc1,-1,0,0,0,5945
CCOC(=O)c1c(CN2CCOCC2)oc2ccc(OC)cc12,0,-5,-5,?,21090*
CCOC(=O)C(O)(c1ccc(NC(=O)c2ccc(Cl)c(Cl)c2)cc1)C(F)(F)F (centres undefined),nt,3,nt,nt,nt
CCc1nc2oc3ccccc3c(=O)c2c(=O)n1-c1ccccc1,0,-6,3,0,16529*
C(=NC12CN3CN(CN(C3)C1)C2)c1cccnc1,-1,-3,-3,1,2993
C/C(CC(O)c1ccc2ccccc2n1)=N/O (centres undefined),-1,-5,0,1,20613*
COc1cc(Cl)c(C)cc1NC(=O)CCCN1C(=O)CCC1=O,-3,4,-2,1,19155*
COc1ccc(S(=O)(=O)Nc2ccccc2C(=O)N2CCOCC2)cc1Cl,-13,0,-62,-40,17400*
COC(=O)c1ccc(NC(=O)c2sc3nc(-c4ccccc4)cn3c2C)cc1,-2,0,-1,-1,21396*
COc1ccc(OC)c(-n2c(-c3ccc(C)cc3)n[nH]c2=S)c1,-7,0,-1,-1,9768
CNC(=S)NNC(=O)c1cccn(Cc2cccc(Cl)c2)c1=O,0,2,-3,-2,24235*
C=CCn1c(SCC(=O)OCC)nc2cc(C(=O)NCc3ccco3)ccc2c1=O,-2,-1,0,1,23049*
Cn1c(CO)cnc1SCc1c(Cl)cccc1Cl,-1,1,-1,?,22193*
Cc1cccn2cc(-c3ccc(S(=O)(=O)N4CCOCC4)cc3)nc12,1,-4,-1,0,23299*
C=CCOc1ccc(/C=C\c2nc(O)c([N+](=O)[O-])c(=O)[nH]2)cc1OCC,2,0,-14,-4,3769
C=CCCC1(C2=CCCCC2)C(=O)NC(=O)NC1=O,-1,nt,3,0,3777
Cc1ccc(S(=O)(=O)N2CCCC(C(=O)NCCC3=CCCCC3)C2)cc1 (centres undefined),-1,1,-2,-1,21132*
CCn1cc(C(=O)OCC(=O)Nc2c(C)n(C)n(-c3ccccc3)c2=O)c(=O)c2ccc(C)nc21,-1,-1,2,0,23317*
CSc1nc(C)cc(-n2cc(F)c(=O)[nH]c2=O)n1,-3,4,-8,1,2536
CCN1C(=O)c2cccc3c(S(=O)(=O)NCc4ccccn4)ccc1c23,7,0,-2,1,2601
CCNS(=O)(=O)c1ccc(C(=O)OCC(=O)N2CCCc3ccccc32)cc1,0,nt,0,0,3978
O=C(CSc1nnc(CNC(=O)c2c(F)cccc2Cl)o1)NCc1ccccc1,-3,5,-1,0,4620
N=c1oc2ccccc2cc1-c1nc(-c2ccccc2)cs1,1,-4,0,3,8972
